MCF10A rerep – A quantitative high throughput screen for small molecules that induce DNA re-replication in MCF 10a normal breast cells | MCF 10A DNA re-replication, Hoechst nuclear intensity, 48 h | Potency, µM (top dose mostly 46.1 µM), for inactives: at the highest dose activity, positive = re-replication, usual class: activators | hit rate 2.9% among 350,000 | AID 624296, 2012; note: % of control where 0% means no effect; nearly all actives have a fitted effect of over 50% in size
VP16 counter – VP16 counterscreen qHTS for inhibitors of ROR gamma transcriptional activity; Drosophila S2 Gal4-VP16 UAS-luciferase, luminescence, 20 h; Potency, µM (series often up to 53.6 µM), without a hit: at the top dose activity, negative = inhibition, hits mostly inhibitors; hit rate 3.5% among 310,000;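 note: Gal4-VP16 expression switched on by copper sulfate through the metallothionein promoter; % is set by controls: 0 for no effect and ±100 for the full control effect; nearly all actives have a fitted effect of over 50% in size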
SW480 rerep – A quantitative high throughput screen for small molecules that induce DNA re-replication in SW480 colon adenocarcinoma cells; Potency, µM (highest dose often 46.1 µM), without a hit: top-dose re-replication activation, hits mostly activators; SW480 DNA re-replication, Hoechst DNA content imaging, 48 h; AID 624297, 2012; hit rate 1.8% among 340,000; note: % of control where 0% means no effect; nearly all actives have a fitted effect of over 55% in size
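DNA re-replication was detected as more nuclei of elevated Hoechst intensity after 48 hr exposure to compound (23 nL pinned per well of 250 cells).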
KB-V1 cytotox – qHTS assay for MDR1-selective chemotherapeutics: Primary screen using the drug-selected MDR subline cells KB-V1; hit rate 3.4% among 400,000; Potency, µM (titrated, usually from 46.1 µM), actives largely listed as cytotoxic; KB-V1 MDR cells viability, CellTiter-Glo, 72 h; note: % is set by controls: 0 for no effect and ±100 for the full control effect; nearly all actives have a fitted effect of over 60% in size
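Cytotoxicity toward P-gp-expressing KB-V1 cells was determined as loss of CellTiter-Glo luminescence after 72 h at 37 degrees C. Compounds were tested in quantitative HTS format across a concentration range, with curves fitted to normalized data.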
KB-3-1 cytotox – qHTS assay for MDR1-selective chemotherapeutics: Primary screen using the parental adenocarcinoma cell KB-3-1 | KB-3-1 viability, CellTiter-Glo ATP luminescence, 72 h | Potency, µM (titrated, usually from 46.1 µM), most hits filed as cytotoxic | hit rate 1.4% among 400,000 | AID 1347075, 2019; note: % is set by controls: 0 for no effect and ±100 for the full control effect; nearly all actives have a fitted effect of over 60% in size
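Using CellTiter-Glo luminescence, growth of non-resistant KB-3-1 adenocarcinoma cells is assessed 72 h after pin-tool compound addition at 37 °C. Normalized responses across the concentration series yield fitted curves.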
RORgamma inh – qHTS for inhibitors of ROR gamma transcriptional activity; Potency, µM (series often up to 53.6 µM), for the others: at the highest dose activity change, negative = inhibition, actives largely listed as inhibitors; Drosophila S2 Gal4-RORgamma UAS-luciferase reporter, 20 h; Nuclear receptor ROR-gamma (Mus musculus), P51450; hit rate 5.4% among 310,000; note: % is set by controls: 0 for no effect and ±100 for the full control effect; nearly all actives have a fitted effect of over 60% in size
Target sequence (P51450 whole entry, looked up, the tested form may be a part): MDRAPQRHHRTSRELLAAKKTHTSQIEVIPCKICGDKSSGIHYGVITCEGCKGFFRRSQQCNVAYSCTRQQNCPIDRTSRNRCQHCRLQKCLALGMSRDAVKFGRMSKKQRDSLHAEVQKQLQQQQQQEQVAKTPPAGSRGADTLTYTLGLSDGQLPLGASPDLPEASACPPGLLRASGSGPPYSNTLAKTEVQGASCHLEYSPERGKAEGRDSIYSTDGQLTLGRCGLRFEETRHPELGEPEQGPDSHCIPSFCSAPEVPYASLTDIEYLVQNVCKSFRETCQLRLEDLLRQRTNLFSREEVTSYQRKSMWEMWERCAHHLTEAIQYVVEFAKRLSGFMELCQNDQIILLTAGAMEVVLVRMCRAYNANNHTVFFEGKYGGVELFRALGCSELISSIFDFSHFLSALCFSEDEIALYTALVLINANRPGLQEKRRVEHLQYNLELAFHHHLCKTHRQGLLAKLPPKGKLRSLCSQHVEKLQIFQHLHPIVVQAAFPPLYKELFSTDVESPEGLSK
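Compounds are pin-transferred onto Drosophila Schneider cells expressing a copper-inducible Gal4–ROR gamma transactivation domain fusion. After 1 hr, copper sulfate is added to 700 uM final; luciferase is read 20 hr later.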
* = called active by the depositor; [ ] = remark or other dose. Shown are actives, neighbours in structure and some others; about 10% of the full set was active somewhere. Calls come from the whole dose curve; as a rule, active = well fitted curve in the direction sought with a large enough effect; inconclusive = small, poorly fitted or top-dose-only effect, or another doubt; inactive = no such curve, though single readings can be large; an effect the other way counts as inactive or inconclusive. Potency is the fitted concentration of half-maximal effect.

COC(=O)c1c(NC(=O)/C=C/C(=O)O)sc(Cc2ccccc2)c1C was read as MCF10A rerep 15µM*, VP16 counter -1%, SW480 rerep inconclusive, KB-V1 cytotox inconclusive, KB-3-1 cytotox inconclusive and RORgamma inh -3%[10 µM].
COC(=O)NC(c1cccc(C)c1)[C@]1(C(C)=O)CCCC1=O (stereo partly specified) was read as VP16 counter -7%[10 µM] and RORgamma inh 7%[10 µM].
CC1CCN2c3ccccc3CC3(C(=O)OC(C)(C)OC3=O)C2C1 (stereo unspecified) was read as KB-V1 cytotox inactive and KB-3-1 cytotox inactive.
CCCOc1ccc(-c2nnc(-c3cccs3)o2)cc1 was read as MCF10A rerep 24%, VP16 counter inconclusive, SW480 rerep 2%, KB-V1 cytotox inactive, KB-3-1 cytotox inactive and RORgamma inh 5µM*.
`CC(C)c1nc(SCC(=O)Nc2nccs2)c2ccccc2n1` gave MCF10A rerep 18%, VP16 counter 6%, SW480 rerep 5%, KB-V1 cytotox inactive, KB-3-1 cytotox inactive and RORgamma inh -18%.
For COc1cccc(/C=C2/SC(=S)N(CCCC(=O)Nc3ccc(O)cc3)C2=O)c1 the results were MCF10A rerep 8%, VP16 counter 0.35µM*, SW480 rerep inconclusive, KB-V1 cytotox inconclusive, KB-3-1 cytotox inactive and RORgamma inh 0.35µM*.
Cn1c(O)c(N=NC(=S)Nc2ccccc2F)c2cc(S(=O)(=O)N3CCOCC3)ccc21 was read as MCF10A rerep 5%, VP16 counter 2µM*, SW480 rerep inconclusive, KB-V1 cytotox inactive, KB-3-1 cytotox inconclusive and RORgamma inh 0.32µM*.
Screening Cn1c(/C=C/c2ccc(Br)cc2)c([N+](=O)[O-])c(=O)n(C)c1=O returned MCF10A rerep 21µM*, VP16 counter -20%, SW480 rerep inconclusive, KB-V1 cytotox inconclusive, KB-3-1 cytotox 21µM* and RORgamma inh 11µM*.
Cc1nn(-c2ccccc2)c(N2CCCC2)c1/C=N/NC(=O)c1cc2ccccc2cc1O was read as MCF10A rerep inconclusive, VP16 counter 3.5µM*, SW480 rerep inconclusive, KB-V1 cytotox inactive, KB-3-1 cytotox inconclusive and RORgamma inh 3.5µM*.
Screening O=S(=O)(c1cc(F)ccc1F)N1CCN(c2ncnc3ccccc23)CC1 returned MCF10A rerep 5.8µM*, SW480 rerep 18µM*, KB-V1 cytotox 9.2µM* and KB-3-1 cytotox 5.2µM*.
`Cc1ccc(NC(=O)C2(C)CCN2Cc2ccccc2OC(F)F)cc1` (stereo unspecified) gave KB-V1 cytotox inactive and KB-3-1 cytotox inactive.
`COc1ccc(Nc2nc(NN)nc(Nc3ccc(OC)cc3)n2)cc1` gave MCF10A rerep 6%, VP16 counter inconclusive, SW480 rerep 12%, KB-V1 cytotox inactive, KB-3-1 cytotox inactive and RORgamma inh -36%[1.91 µM].
COc1ccc(C(C)=O)cc1Cn1c(C)c(C(=O)NCCC#N)sc1=O was read as KB-V1 cytotox inactive and KB-3-1 cytotox inactive.
CCn1ccc2cc(S(=O)(=O)N3CCCN(C(=O)Nc4cccc(Cl)c4)CC3)ccc21 was read as KB-V1 cytotox 10µM* and KB-3-1 cytotox inconclusive.
Screening S=c1[nH]nc(-c2ccc(Cl)cc2)n1-c1ccc2c(c1)OCCO2 returned MCF10A rerep inconclusive, VP16 counter 7.1µM*, SW480 rerep -3%, KB-V1 cytotox inactive, KB-3-1 cytotox inactive and RORgamma inh 3.2µM*.
COC(=O)c1ccccc1NC(=O)c1cc(-c2ccc(Cl)cc2)on1 was read as KB-V1 cytotox inactive and KB-3-1 cytotox inactive.
`Cc1ccc(OCCSc2nc(NC(C)C)nc(NC(C)C)n2)cc1` gave MCF10A rerep 13µM*, VP16 counter inconclusive, SW480 rerep 8%, KB-V1 cytotox inconclusive, KB-3-1 cytotox inactive and RORgamma inh inconclusive.
`O=C(NCCc1cscn1)C1CCC(=O)N(Cc2ccc(Cl)cc2)C1` (stereo unspecified) gave MCF10A rerep -8%, VP16 counter inconclusive, SW480 rerep -1% and RORgamma inh 20µM*.
Screening COc1ccc(NS(=O)(=O)c2ccc(Cl)c(NC(=O)c3cccnc3Cl)c2)cc1 returned MCF10A rerep 12%, VP16 counter -23%, SW480 rerep 14%, KB-V1 cytotox 21µM*, KB-3-1 cytotox inactive and RORgamma inh inconclusive.
`CC(C)c1ccc2[nH]c(O)c(N=NC(=O)c3cccc(S(=O)(=O)Nc4ccccc4Cl)c3)c2c1` gave MCF10A rerep 15µM*, VP16 counter -12%, SW480 rerep -3%, KB-V1 cytotox inactive, KB-3-1 cytotox inactive and RORgamma inh 16%.
Screening CC1CCc2cc(F)ccc2N1S(=O)(=O)c1ccc(F)cc1 (stereo unspecified) returned MCF10A rerep 5%, VP16 counter 1%, SW480 rerep -1%, KB-V1 cytotox inactive, KB-3-1 cytotox inactive and RORgamma inh 10µM*.
For COc1cc(NC(=O)Cc2noc3ccccc23)cc(OC)c1OC the results were KB-V1 cytotox inactive and KB-3-1 cytotox inactive.
`CCc1ccc(OCc2ccc(C(=O)O)o2)cc1` gave MCF10A rerep -1%, VP16 counter inconclusive, SW480 rerep -4%, KB-V1 cytotox inactive, KB-3-1 cytotox inactive and RORgamma inh 7.1µM*.
`CCN(CC)C(=O)C1=C(C)N(Cc2ccc(F)cc2)C(=O)C(CC(=O)NCCCN(C)C)C1` (stereo unspecified) gave KB-V1 cytotox inactive and KB-3-1 cytotox inactive.
`Cc1ccc(-n2ccc(=O)c(-c3ccnc(SCc4cccc(Cl)c4)n3)n2)cc1` gave MCF10A rerep inconclusive, VP16 counter -9%, SW480 rerep -3%, KB-V1 cytotox inconclusive, KB-3-1 cytotox inactive and RORgamma inh 0.28µM*.
